Each structure is given as a SMILES string. Unmarked numbers belong to inactive results. Inconclusive results are not listed. Calls of active or inactive are those of the source. Unless noted, the call rests on the fitted dose curve; in most records, active means well fitted curve in the direction sought with a large enough effect in the repeat runs; inconclusive means weak or mixed curves; inactive means no such curve, though single readings can be large; an effect the other way counts as inactive or inconclusive.

This note sets out measurements from PubChem BioAssay (Tox21).

A short description of test [1]: qHTS assay to identify small molecule agonists of the estrogen receptor alpha (ER-alpha) signaling pathway in the presence of an antagonist - cell viability counter screen (AID 1259386). Further: series mostly up to about 92 µM; nearly all actives have a fitted effect of over 30% in size. Put shortly:
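Compounds tested at 15 concentrations for 22 h at 37C alongside 10.0nM (final) ICI-182,780 antagonist, in VM7Luc4E2 cells grown in phenol red-free, charcoal-stripped medium. Viability read by CellTiter-Fluor fluorescence after 1 h reagent incubation.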

For test [2], the target named is Progesterone receptor (Homo sapiens) (UniProt P06401). Put plainly: qHTS assay to identify small molecule agonists of the progesterone receptor (PR) signaling pathway (AID 1346784; calls by dose curve; further: nearly all actives have a fitted effect of over 30% in size). In a few lines: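 PR-UAS-bla HEK 293T cells (beta-lactamase reporter under UAS) in 2% charcoal-stripped FBS, dosed with 23 nL compound after 6 hr, incubated 16hr at 37C. LiveBLAzer B/G FRET substrate added, fluorescence read after 2 hours.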
Chain of Progesterone receptor (Homo sapiens) (P06401 whole entry, looked up): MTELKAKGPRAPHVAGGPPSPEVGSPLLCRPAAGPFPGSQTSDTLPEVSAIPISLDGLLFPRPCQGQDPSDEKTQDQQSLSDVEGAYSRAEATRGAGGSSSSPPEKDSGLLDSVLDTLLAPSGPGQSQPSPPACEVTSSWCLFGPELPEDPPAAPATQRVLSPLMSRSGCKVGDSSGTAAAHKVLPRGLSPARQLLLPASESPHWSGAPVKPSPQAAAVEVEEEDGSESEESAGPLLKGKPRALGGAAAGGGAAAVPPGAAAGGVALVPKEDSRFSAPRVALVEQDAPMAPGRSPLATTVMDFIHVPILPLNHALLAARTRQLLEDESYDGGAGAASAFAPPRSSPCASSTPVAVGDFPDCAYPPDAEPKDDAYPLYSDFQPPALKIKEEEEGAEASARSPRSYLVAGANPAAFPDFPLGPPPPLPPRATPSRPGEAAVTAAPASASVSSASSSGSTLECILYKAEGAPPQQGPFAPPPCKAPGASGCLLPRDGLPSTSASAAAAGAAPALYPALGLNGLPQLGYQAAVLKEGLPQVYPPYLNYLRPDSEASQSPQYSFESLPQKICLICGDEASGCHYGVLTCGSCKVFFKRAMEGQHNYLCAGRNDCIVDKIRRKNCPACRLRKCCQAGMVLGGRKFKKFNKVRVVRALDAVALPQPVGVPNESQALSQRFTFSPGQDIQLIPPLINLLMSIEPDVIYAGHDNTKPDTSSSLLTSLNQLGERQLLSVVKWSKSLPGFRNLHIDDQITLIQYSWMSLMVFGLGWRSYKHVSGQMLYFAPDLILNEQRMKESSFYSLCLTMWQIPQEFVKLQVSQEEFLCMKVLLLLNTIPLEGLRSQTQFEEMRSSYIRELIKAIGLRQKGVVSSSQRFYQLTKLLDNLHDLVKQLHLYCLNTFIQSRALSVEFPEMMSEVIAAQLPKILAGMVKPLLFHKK

Test [3] is described as follows: qHTS assay to identify small molecule agonists of the progesterone receptor (PR) signaling pathway - cell viability counter screen (AID 1346799; calls by dose curve; further: nearly all actives have a fitted effect of over 45% in size). In a few lines:
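Counter screen in the PR-UAS-bla HEK293T wells (2% charcoal-stripped FBS, 16 h compound exposure at 37 C) after the bla read. CellTiter-Glo added, 30 min at room temperature, luminescence read as cell viability.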

Test [4] can be described thus: qHTS assay to identify small molecule antagonists of the TGF-beta/Smad signaling pathway - cell viability counter screen (AID 1346824). Further: nearly all actives have a fitted effect of over 50% in size. In a few lines: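 Cytotoxicity counter-screen run in the same wells as the beta-lactamase Smad reporter read: CellTiter-Glo luminescence after 30 min at room temperature. HEK 293T SBE-bla cells had 5 hr compound exposure at 37 C with TGF-beta1 (0.25 ng/mL stock).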

The nature of test [5]: qHTS assay to identify small molecule agonists of the TGF-beta/Smad signaling pathway - cell viability counter screen (AID 1346829). Further: top concentration of the series differs between compounds; nearly all actives have a fitted effect of over 45% in size. Put shortly:
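Cytotoxicity counter screen: CellTiter-Glo luminescence (30 min, room temperature) measured in the SBE-bla HEK 293T reporter wells after 5 hr compound treatment at 37 C and the 2 hr substrate step.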

Test [6] in a line: qHTS assay to identify small molecule agonists of the TGF-beta/Smad signaling pathway (AID 1346859; active means well fitted activation curve with a large enough effect in the signal ratio in the repeat runs, not every such curve was filed as active; the % refers to the signal ratio; further: series mostly up to about 77 µM). In a few lines: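 SBE-bla HEK293T cells plated overnight, then compound exposure for 5 h at 37 C. Beta-lactamase reporter read with LiveBLAzer B/G FRET substrate after 2 h at room temperature, fluorescence at 405 nm excitation, 460/530 nm emission.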
The nature of test [7]: Human pregnane X receptor (PXR) small molecule agonists, qHTS cell viability counter screen (AID 1346977). Further: nearly all actives have a fitted effect of over 50% in size. Further: potency means the concentration at half of the fitted maximal effect. Put shortly:
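PXR-Luc HepG2 cells (2,000/well, 5% charcoal-stripped FBS) preincubated 5 hr, then exposed to compounds 24 hr at 37 C. Viability read in the same wells by CellTiter-Fluor fluorescence, reagent added at 23 hr, 1 hr incubation.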

Test [8] is described as follows: Caspase-3/7 induction in HepG2 cells by small molecules, qHTS assay (AID 1346978). Further: nearly all actives have a fitted effect of over 15% in size. Put shortly: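 Caspase-3/7 induction was measured by Caspase-Glo 3/7 luminescence (30 min, room temperature) after a 17 hr compound exposure of wild-type HepG2 cells seeded at 2,000 per well and pre-incubated 5 hr.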
Test [9] can be described thus: Caspase-3/7 induction in CHO-K1 cells by small molecules, qHTS assay (AID 1346980). Further: nearly all actives have a fitted effect of over 15% in size. In a few lines:
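Luminescent Caspase-Glo 3/7 read (30min, room temperature) quantified apoptosis induction. Cells were wild-type CHO-K1, treated with compound for 17hr at 37 C and 5% CO2.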

Test [10] has as its target Nuclear receptor subfamily 1 group I member 2 (Homo sapiens) (UniProt O75469). Put plainly: Human pregnane X receptor (PXR) small molecule agonists, qHTS assay (AID 1346982). Further: nearly all actives have a fitted effect of over 35% in size. Further: potency means the concentration at half of the fitted maximal effect. Put shortly:
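Agonist mode: luminescence from ONE-Glo after 24 h compound exposure at 37C in HepG2 cells carrying hPXR-responsive CYP3A4 luciferase, plated in charcoal-stripped serum medium 5 h beforehand.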

In test [11] the target is Thyrotropin-releasing hormone receptor (Homo sapiens) (UniProt P34981). Put plainly: qHTS assay to identify small molecule antagonists of the thyrotropin-releasing hormone receptor (TRHR) signaling pathway (AID 1346877; active means well fitted inhibition curve with a large enough effect in the repeat runs, not every such curve was filed as active; further: series mostly up to about 51 µM). In a few lines: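 Antagonist mode: after a 5 min room-temperature compound exposure, cells were stimulated with 1 nM (final) TRH. Dye-loaded TRHR-HEK293 cells were used, and calcium-dependent fluorescence was followed for 3 min, with 15-point titrations run in triplicate.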
Chain of Thyrotropin-releasing hormone receptor (Homo sapiens) (P34981 whole entry, looked up): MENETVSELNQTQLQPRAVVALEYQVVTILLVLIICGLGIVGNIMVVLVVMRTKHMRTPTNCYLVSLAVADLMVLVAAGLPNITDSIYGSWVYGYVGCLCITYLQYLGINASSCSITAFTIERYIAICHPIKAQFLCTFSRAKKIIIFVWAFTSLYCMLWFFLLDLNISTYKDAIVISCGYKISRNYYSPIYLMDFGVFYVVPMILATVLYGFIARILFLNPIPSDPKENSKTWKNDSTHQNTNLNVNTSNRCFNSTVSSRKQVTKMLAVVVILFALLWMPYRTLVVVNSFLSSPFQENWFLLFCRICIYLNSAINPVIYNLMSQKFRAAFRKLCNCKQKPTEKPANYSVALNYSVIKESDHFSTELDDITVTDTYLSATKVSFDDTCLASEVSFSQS

Test [12] shares this target. Put plainly: qHTS assay to identify small molecule agonists of the thyrotropin-releasing hormone receptor (TRHR) signaling pathway (AID 1346891; calls by dose curve; further: series mostly up to about 58 µM). Put shortly:
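HEK293 cells expressing TRHR plated 18 h at 37 C/5% CO2, calcium dye-loaded 2 h at 37 C, then compound added (agonist mode); kinetic calcium fluorescence read 3 min at 1 s intervals; 15 concentrations in triplicate.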

A short description of test [13]: Caspase-3/7 induction in HepG2 cells by small molecules, qHTS cell viability counter screen (AID 1346981). Further: series mostly up to about 92 µM; nearly all actives have a fitted effect of over 30% in size. In a few lines:
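CellTiter-Fluor fluorescence measured viability in the same wells used for Caspase-Glo 3/7. HepG2 (wild type) at 2,000 cells/well were pre-incubated 5 hr, dosed, and given reagent at 16 hr, with 1 hr further at 37C.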

For test [14], the target named is Cytochrome P450 2D6 (Homo sapiens) (UniProt P10635). Put plainly: Cytochrome P450 Family 2 Subfamily D Member 6 (CYP2D6) small molecule antagonists: luciferase reporter qHTS assay (AID 1671196). Further: series mostly up to about 120 µM; nearly all actives have a fitted effect of over 50% in size. In a few lines:
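CYP2D6 activity was followed as luminescence from its luciferin product after a 1 h NADPH-driven reaction at room temperature. Enzyme-substrate mix and compound were pre-incubated for 10 min, and the signal was read 20 min after adding detection reagent.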

Test [15] in a line: Caspase-3/7 induction in CHO-K1 cells by small molecules, qHTS cell viability counter screen (AID 1346979). Further: nearly all actives have a fitted effect of over 35% in size. In a few lines:
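Wild-type CHO-K1 cells (1,500/well) treated with compound after 5 h plating; after 16 h at 37C, viability read as CellTiter-Fluor fluorescence following 1 h reagent incubation, in the same wells as the caspase read.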

Test [16] in a line: qHTS assay to identify small molecule antagonists of the progesterone receptor (PR) signaling pathway - cell viability counter screen (AID 1346798). Further: nearly all actives have a fitted effect of over 50% in size. Further: potency means the concentration at half of the fitted maximal effect. Put shortly:
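PR-UAS-bla HEK293T cells, 3,000/well in 2% charcoal-stripped FBS medium, dosed with compounds plus R5020 agonist and incubated 16 h at 37C. Viability then measured in the same wells by CellTiter-Glo luminescence after 30 min at RT.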

For test [17], the target named is Nuclear receptor subfamily 1 group I member 2 (Rattus norvegicus) (UniProt Q9R1A7). Put plainly: Rat pregnane X receptor (rPXR) activation by small molecules, qHTS assay (AID 1346983). Further: nearly all actives have a fitted effect of over 20% in size. To be noted: rPXR luciferase reporter cells, One-Glo luminescence, 24 h; max activation: stronger effect = higher value. In a few lines:
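Luminescent readout (One-Glo luciferase, 30 min room temperature) followed 24 hr compound treatment at 37 C of rPXR cells plated 2,000 per well and preincubated 5hr; qHTS format with compounds delivered in DMSO.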

The target in test [18] is Nuclear receptor subfamily 1 group I member 2 (Homo sapiens) (UniProt O75469). Put plainly: CYP3A4 induction through human pregnane X receptor (PXR) by small molecules, qHTS assay (AID 1346984). Further: nearly all actives have a fitted effect of over 40% in size. In a few lines:
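Read-out is luminescence after One-Glo addition, following a 3 hr, 37C incubation with Luciferin-IPA CYP3A4 substrate (3uM final). Before that, compounds were on DPX-2 cells (HepG2 co-transfected with PXR element plus CYP3A4-promoter luciferase) for 24 hr at 37C.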

The target is the same in test [19]. Put plainly: Human pregnane X receptor (PXR) activation by small molecules, qHTS assay (AID 1346985). Further: nearly all actives have a fitted effect of over 40% in size. Put shortly: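 DPX-2 cells (HepG2 co-transfected with a PXR response element and a CYP3A4-promoter luciferase construct) were seeded at 2,000 per well, rested 5 hr at 37C, then exposed to DMSO-dissolved compounds for 24 hr. Activation was read as luciferase luminescence.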
On the % scale 0 is the no-effect control and ±100 the full control effect.

Chain of Nuclear receptor subfamily 1 group I member 2 (Homo sapiens) (O75469 whole entry, looked up): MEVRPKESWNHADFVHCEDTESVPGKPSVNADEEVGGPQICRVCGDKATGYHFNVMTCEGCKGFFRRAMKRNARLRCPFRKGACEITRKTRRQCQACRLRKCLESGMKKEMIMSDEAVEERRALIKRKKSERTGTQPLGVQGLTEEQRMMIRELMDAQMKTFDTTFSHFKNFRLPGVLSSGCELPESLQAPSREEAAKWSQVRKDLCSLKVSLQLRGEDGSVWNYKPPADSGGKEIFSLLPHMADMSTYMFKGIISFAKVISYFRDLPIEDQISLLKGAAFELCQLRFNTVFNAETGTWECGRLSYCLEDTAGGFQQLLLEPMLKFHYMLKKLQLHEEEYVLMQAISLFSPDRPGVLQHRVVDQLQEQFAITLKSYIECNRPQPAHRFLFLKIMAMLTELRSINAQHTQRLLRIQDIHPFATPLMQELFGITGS
Chain of Cytochrome P450 2D6 (Homo sapiens) (P10635 whole entry, looked up): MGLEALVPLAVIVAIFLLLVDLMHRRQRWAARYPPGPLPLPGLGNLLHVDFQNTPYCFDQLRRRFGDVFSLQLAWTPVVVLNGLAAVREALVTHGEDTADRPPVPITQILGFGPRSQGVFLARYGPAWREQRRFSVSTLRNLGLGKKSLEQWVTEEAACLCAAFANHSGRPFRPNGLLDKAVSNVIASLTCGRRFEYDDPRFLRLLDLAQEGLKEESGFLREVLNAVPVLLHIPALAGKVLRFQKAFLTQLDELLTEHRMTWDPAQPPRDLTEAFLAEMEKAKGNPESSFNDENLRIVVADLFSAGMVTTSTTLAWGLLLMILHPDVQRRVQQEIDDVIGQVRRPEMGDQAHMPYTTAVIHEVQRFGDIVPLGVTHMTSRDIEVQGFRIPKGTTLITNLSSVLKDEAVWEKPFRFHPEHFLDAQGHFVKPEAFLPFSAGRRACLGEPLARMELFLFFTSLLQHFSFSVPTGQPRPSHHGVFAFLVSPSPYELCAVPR
Chain of Nuclear receptor subfamily 1 group I member 2 (Rattus norvegicus) (Q9R1A7 whole entry, looked up): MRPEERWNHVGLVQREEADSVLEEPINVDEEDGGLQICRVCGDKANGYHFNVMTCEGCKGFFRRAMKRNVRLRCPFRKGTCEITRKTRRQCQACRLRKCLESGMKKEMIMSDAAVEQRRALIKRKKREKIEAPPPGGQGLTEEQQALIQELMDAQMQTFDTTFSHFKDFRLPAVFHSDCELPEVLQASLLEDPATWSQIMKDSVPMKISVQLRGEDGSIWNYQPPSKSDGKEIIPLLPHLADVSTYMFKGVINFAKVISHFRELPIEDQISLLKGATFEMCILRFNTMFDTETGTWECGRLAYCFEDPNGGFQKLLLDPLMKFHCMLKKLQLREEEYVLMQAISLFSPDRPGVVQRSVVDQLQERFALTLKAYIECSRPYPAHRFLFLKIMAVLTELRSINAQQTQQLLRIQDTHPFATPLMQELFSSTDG

As to `O=S(=O)(O)c1ccc(O)c2ncccc12`, the Potency entry in [1], in test [3], in test [4], in test [5], in [7] and in test [9] was “inactive” each time. Further, the Potency result in test [10] was “inactive”. In addition, the result in test [2], in test [6] and in test [8] was inactive.
For `CCOC(=O)C1=C(C)NC(C)=C(C(=O)OC)C1c1cccc([N+](=O)[O-])c1` (stereo unspecified), the Potency result in test [1], in test [4], in test [5], in test [12], in [7] and in test [9] was “inactive” in each case. Moreover, the Potency entry in test [13] and in test [14] was “inactive” throughout. The compound was called inactive in test [2], in [6], in test [11] and in test [8].
Consider `N#Cc1cc2ccccc2c2ccccc12`, for which the Potency result in test [1], in test [4], in test [5], in [12], in [7] and in [15] was “inactive” throughout. For the same compound, the Potency entry in test [9], in [13] and in [14] was “inactive” in each case. In addition, the outcome in [2], in test [6], in [11] and in [8] was inactive. The Potency in test [10] is 61.4 µM (active).
For the compound `CCC(=O)OC(C)(C)C1CC=C(C)CC1` (stereo unspecified), the Potency entry in test [1], in test [16], in test [4], in test [5], in test [7] and in [15] was “inactive” throughout. The Potency result in [9], in test [13] and in [10] was “inactive” each time. For the same compound, the call in test [2], in test [6] and in [8] was inactive.
For the compound `Cn1c(N)nc2nc[nH]c2c1=O`, the Potency entry in test [1], in [4], in test [5], in test [12], in test [7] and in test [15] was “inactive” throughout. Further, the Potency result in test [9], in [13] and in test [10] was “inactive” each time. Further, the compound was called inactive in test [2], in test [6], in test [11] and in test [8].
Take `Cc1cc(CC(=O)O)c(C)n1-c1ccc(Cl)cc1`: the Potency result in test [1], in test [16], in test [4], in test [5], in test [12] and in [7] was “inactive” each time. Further, the Potency entry in [15], in test [9], in test [13], in [10], in test [18] and in test [19] was “inactive” each time. Moreover, the call in test [2], in [6], in test [11] and in test [8] was inactive. Further, in test [17], the max activation is 0.177%.
For the compound `OCC1CC2CC1C1CCC(CO)C21` (stereo unspecified), the Potency entry in test [1], in test [4], in test [5], in test [7], in [15] and in [9] was “inactive” each time. Further, the Potency entry in test [13], in test [10] and in test [14] was “inactive” in each case. For the same compound, the compound was classed as inactive in test [2], in test [6] and in test [8]. Besides, the Potency in test [16] is 27.3 µM (active).
For the compound `CN(C)CCCOc1nn(Cc2ccccc2)c2ccccc12`, the Potency entry in [1], in test [3], in test [4], in test [5], in test [12] and in test [15] was “inactive” throughout. For the same compound, the Potency entry in test [9] and in test [13] was “inactive” in each case. The outcome in [2], in [6], in [11] and in [8] was inactive. Besides, in test [7], the Potency is 26.6 µM (active).
Regarding `CCCCOCCOCCOCCOCCO`, the Potency result in [1], in test [4], in test [5], in test [12], in test [7] and in [15] was “inactive” throughout. Besides, the Potency entry in test [9] and in test [10] was “inactive” in each case. For the same compound, the call in test [2], in [6], in test [11] and in [8] was inactive.
